# Active and inactive are the calls of the source. Cut-off read from the data, not from the text of the source, unless noted: active = inhibition above about 80%; inactive = the rest.
# What was measured:
# [1] = LFS_MB_1R medulloblastoma cell growth inhibition, synergistic combos for chromothripsis tumors, cisplatin or BGB combos (AID 1671452); conditions: LFS_MB_1R medulloblastoma cells, stronger effect = higher value;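 note: cells exposed for 96 hours before readout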
# [2] = CRL2098 osteosarcoma cell growth inhibition, synergistic combos for chromothripsis tumors, BGB or cisplatin IC20 combos (AID 1671454); conditions: CRL2098 osteosarcoma cells, drug combinations, stronger effect = higher value;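 note: cells exposed for 96 h before readout; 0% = vehicle DMSO and 100% = killing by high DMSO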
# [3] = HD-MB03 medulloblastoma cell growth inhibition, synergistic combos for chromothripsis tumors, BGB or cisplatin IC20 combos (AID 1671455; in the data active = inhibition above about 83%;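 note: 0% = vehicle DMSO and 100% = high DMSO as cytotoxic control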); conditions: HD-MB03 medulloblastoma cells, stronger effect = higher value
# [4] = UWB1.289 ovarian carcinoma cell growth inhibition, synergistic combos for chromothripsis tumors, BGB or cisplatin combos (AID 1671456); conditions: UWB1.289 ovarian carcinoma cells, stronger effect = higher value;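 note: cells exposed to compound for four days; 0% = vehicle DMSO and 100% = killing by high DMSO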
# [5] = LFS_MB_2R medulloblastoma cell growth inhibition, synergistic combos for chromothripsis tumors, cisplatin combos (AID 1671457); conditions: LFS_MB_2R medulloblastoma cells, stronger effect = higher value;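 note: cells exposed to compound for four days before readout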
# [6] = MDA-MB-436 breast carcinoma cell growth inhibition, synergistic combos for chromothripsis tumors, BGB or cisplatin combos (AID 1671458; call rule not given here;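 note: cells exposed for 96 hours; 0% = vehicle DMSO and 100% = killing by high DMSO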); conditions: MDA-MB-436 breast carcinoma growth inhibition, drug combinations, stronger effect = higher value
# [7] = UWB1.289_BRCA1 ovarian cancer growth, cell-based, BGB or cisplatin combinations (AID 1671459); conditions: UWB1.289 BRCA1 ovarian carcinoma, drug combinations, stronger effect = higher value
# [8] = human astrocyte viability loss, single and combined drugs, cytotoxicity control for chromothriptic childhood tumor combination screen, cell-based, BGB or cisplatin IC20 combos (AID 1671460); conditions: Human astrocytes, drug combinations, stronger effect = higher value;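 note: cells exposed to compounds for 96 hours before viability readout; 0% = vehicle and 100% = killing control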
# [9] = growth inhibition of BT084 medulloblastoma cells, cell-based, ICGC_MB145, cisplatin and BGB IC40 combos (AID 1671461); conditions: drug combinations, stronger effect = higher value;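 note: cells exposed to drugs for 96 hours; 0% = vehicle DMSO and 100% = high DMSO full killing control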
# [10] = growth inhibition of RCMB18 medulloblastoma cells, cell-based, cisplatin and BGB IC40 combos (AID 1671462); conditions: stronger effect = higher value;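 note: cells exposed to compound for four days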
# [11] = growth inhibition of CRL1545 osteosarcoma cells, cell-based, cisplatin and BGB IC20 combos (AID 1671464); conditions: stronger effect = higher value;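 note: cells exposed to compound for 96 hours before readout; 0% = vehicle DMSO and 100% = high DMSO killing control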
# [12] = circadian clock period modulators, cell-based, LOPAC library, luminescence reporter (AID 2774; call rule not given here;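 note: values are relative to mean of DMSO wells on each plate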); conditions: circadian reporter cells, at 7 µM, actives lie on both sides
# [13] = hESC survival regulators, cell-based (AID 493140; call rule not given here;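 note: cells exposed to compounds for four days before counting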); conditions: human embryonic stem cell survival screen; stronger effect = higher value
# [14] = test system: Hepatitis C virus NS3 helicase; experiment: HCV NS3 helicase inhibitors, primary screen, biochemical, fluorescence polarization, LOPAC1280 library (AID 687035; in the data active = inhibition above about 37%); conditions: Purified HCV NS3 helicase, Cy5-dT15 ssDNA binding fluorescence polarization; stronger effect = higher value; concentration not given here
# [15] = Cy5 fluorescence quenching or enhancement artefacts, artefact control for HCV NS3 helicase inhibitor project, biochemical, LOPAC1280 (AID 687037; call rule not given here); conditions: Cy5-DNA-NS3h complex fluorescence interference counterscreen
# [16] = measured here: combination with BGB IC40, at 0.05 µM
# [17] = measured here: combination with cisplatin, at 0.5 µM
# [18] = measured here: combination with cisplatin, at 5 µM
# [19] = measured here: combination with BGB at IC20, at 0.5 µM
# [20] = measured here: combination with cisplatin at IC20, at 0.5 µM
# [21] = measured here: combo with BGB at IC20, at 0.5 µM
# [22] = measured here: combo with cisplatin at IC20, at 0.5 µM
# [23] = measured here: inhibition with BGB combination, at 0.05 µM
# [24] = measured here: inhibition with cisplatin combination, at 0.05 µM
# [25] = measured here: BGB combination, at 0.5 µM
# [26] = measured here: BGB combination, at 5 µM
# [27] = measured here: cisplatin combination, at 0.5 µM
# [28] = measured here: cisplatin combination, at 5 µM
# [29] = BGB combination, concentration series, at 5 µM
# [30] = cisplatin combination, concentration series, at 5 µM
# [31] = measured here: combo with BGB IC20, at 0.5 µM
# [32] = measured here: combo with cisplatin IC20, at 0.5 µM
# [33] = cisplatin combination, at 0.5 µM
# [34] = measured here: BGB IC40 combination 0.05 uM, at 0.05 µM
# [35] = measured here: BGB IC40 combination, at 0.05 µM
# [36] = measured here: with BGB IC20 combination, at 0.5 µM
# [37] = measured here: with cisplatin IC20 combination, at 0.5 µM
structure (smiles),measurement,setting,value
O=c1[nH]cnc2ccccc12,inhibition,[1]; at 0.5 µM,-18.8% (inactive)
same,inhibition,[1]; [16],-25.1%
same,inhibition,[1]; [17],-17.4%
same,inhibition,[1]; [18],-38.3%
same,inhibition,[2]; at 0.5 µM,-61.6% (inactive)
same,inhibition,[2]; [19],-35.5%
same,inhibition,[2]; [20],-103%
same,inhibition,[3]; at 0.5 µM,4.79% (inactive)
same,inhibition,[3]; [21],10.7%
same,inhibition,[3]; [22],11.6%
same,inhibition,[4]; at 0.5 µM,2.5% (inactive)
same,inhibition,[4]; [23],-5.21%
same,inhibition,[4]; [24],-17.2%
same,inhibition,[5]; at 0.5 µM,-8.8% (inactive)
same,inhibition,[5]; [17],-21.4%
same,inhibition,[5]; [18],-15.8%
same,inhibition,[6]; at 0.5 µM,-5.02% (inactive)
same,inhibition,[6]; [25],-15%
same,inhibition,[6]; [26],-20.2%
same,inhibition,[6]; [27],-1.15%
same,inhibition,[6]; [28],-18.2%
same,inhibition,[7]; [29],11.1%
same,inhibition,[7]; at 0.5 µM,0.09% (inactive)
same,inhibition,[7]; [30],-4.56%
same,inhibition,[8]; at 0.5 µM,12.5% (inactive)
same,inhibition,[8]; [31],-1.33%
same,inhibition,[8]; [32],21.8%
same,inhibition,[9]; at 0.5 µM,-14% (inactive)
same,inhibition,[9]; [33],-49.4%
same,inhibition,"[9]; cisplatin combination, at 5 µM",-11.8%
same,inhibition,[9]; [34],-51.7%
same,inhibition,"[9]; single agent, at 5 µM",12.2%
same,inhibition,[10]; at 0.5 µM,-16.1% (inactive)
same,inhibition,"[10]; cisplatin combo, at 5 µM",-26.7%
same,inhibition,[10]; [35],-1.26%
same,inhibition,[10]; [17],-25.5%
same,inhibition,"[10]; single agent, at 5 µM",-13.2%
same,inhibition,[11]; at 0.5 µM,0.67% (inactive)
same,inhibition,[11]; [36],-3.84%
same,inhibition,[11]; [37],1.34%
same,inhibition,"[11]; single agent, at 0.05 µM",-24.3%
same,inhibition,"[11]; single agent, at 5 µM",-5.49%
COc1cc2c(cc1C(F)(F)F)N(C(=O)Nc1cc(F)cc(-c3cccnc3)c1)CC2,period change,[12],0.195 h (inactive)
CC(C)C1C2CCC(C2)C1N (stereo not given),period change,[12],-0.025 h (inactive)
C=CC(=O)c1ccc2ccccc2c1,survival,[13],46.4 (inactive)
N#C/C(=C\c1ccc(O)c(O)c1)C(N)=O,survival,[13],73 (inactive)
C#CCN1C(C)=C(C(=O)OC)C(c2cccc([N+](=O)[O-])c2)C(C(=O)OCC)=C1C (stereo not given),period change,[12],-0.025 h (inactive)
same,inhibition,[14],1% (inactive)
same,fluorescence ratio (interference),[15],0.9 (inactive)
NS(=O)(=O)c1cccc2c1c([N+](=O)[O-])cc1nc(O)c(O)nc12,period change,[12],0.35 h (inactive)
same,inhibition,[14],-6% (inactive)
same,fluorescence ratio (interference),[15],1 (inactive)
COc1[nH]c2ccc(F)cc2c1C(=O)OCC1CCN(CCNS(C)(=O)=O)CC1,period change,[12],-0.015 h (inactive)
O=c1cc(N2CCOCC2)oc2c1ccc1ccccc12,inhibition,[1]; at 0.5 µM,-3.28% (inactive)
same,inhibition,[1]; [16],-8.81%
same,inhibition,[1]; [17],-5.09%
same,inhibition,[1]; [18],16.4%
same,inhibition,[2]; at 0.5 µM,-13.1% (inactive)
same,inhibition,[2]; [19],-40.8%
same,inhibition,[2]; [20],19.4%
same,inhibition,[3]; at 0.5 µM,3.57% (inactive)
same,inhibition,[3]; [21],4.4%
same,inhibition,[3]; [22],-1.01%
same,inhibition,[4]; at 0.5 µM,-1.52% (inactive)
same,inhibition,[4]; [23],2.55%
same,inhibition,[4]; [24],-7.12%
same,inhibition,[5]; at 0.5 µM,0.24% (inactive)
same,inhibition,[5]; [17],7.58%
same,inhibition,[5]; [18],0.815%
same,inhibition,[6]; at 0.5 µM,2.45% (inactive)
same,inhibition,[6]; [25],5.3%
same,inhibition,[6]; [26],-21.1%
same,inhibition,[6]; [27],-2.44%
same,inhibition,[6]; [28],-6.05%
same,inhibition,[7]; [29],-2.5%
same,inhibition,[7]; at 0.5 µM,-1.77% (inactive)
same,inhibition,[7]; [30],4.97%
same,inhibition,[8]; at 0.5 µM,1.74% (inactive)
same,inhibition,[8]; [31],-0.854%
same,inhibition,[8]; [32],0.235%
same,inhibition,[9]; at 0.5 µM,-4.41% (inactive)
same,inhibition,[9]; [33],-0.482%
same,inhibition,"[9]; cisplatin combination, at 5 µM",-111%
same,inhibition,[9]; [34],-19.7%
same,inhibition,"[9]; single agent, at 5 µM",2.3%
same,inhibition,[10]; at 0.5 µM,-17.7% (inactive)
same,inhibition,"[10]; cisplatin combo, at 5 µM",21.8%
same,inhibition,[10]; [35],-2.3%
same,inhibition,[10]; [17],-18.7%
same,inhibition,"[10]; single agent, at 5 µM",1.08%
same,inhibition,[11]; at 0.5 µM,11.6% (inactive)
same,inhibition,[11]; [36],-23.5%
same,inhibition,[11]; [37],28%
same,inhibition,"[11]; single agent, at 0.05 µM",-4.12%
same,inhibition,"[11]; single agent, at 5 µM",-7.26%
